Reference: PubChem BioAssay (NCATS)
Inconclusive results are not listed. Where a call stands in place of a potency, no number is given. The source made the active and inactive calls. The call rests on the fitted dose curve. Numbered stars: 1 amine (or outer) side, 2 acyl side, 3 side chain; on linkers, the order of the positions; unused ones are H or OH. Bridge positions count the residues as written; N and C are the ends. Square brackets hold non-standard residues; d marks the D form. Peptide text beside a SMILES is read from it. * marks the point of attachment. ξ: configuration not given here. pTerphenylCO(4''-OnC5H11) = CCCCCOc1ccc(-c2ccc(-c3ccc(C(=O)*)cc3)cc2)cc1; ξOrn(4,5-diOH) = O=C(C(CC(O)C(O)N[*:3])N[*:1])[*:2]; ξhTyr(βξ-OH,γξ-OH) = NC(C(=O)O)C(O)C(O)c1ccc(O)cc1; ξPro(3ξ-OH,4ξ-Me) = CC1CNC(C(=O)O)C1O; Hyp = O=C(O)[CH]1C[CH](O)CN1

Assay: Primary qHTS for inhibitors of SARS-S pseudo-typed particle cell entry (AID 1479145); further: nearly all actives have a fitted effect of over 45% in size
Conditions: SARS-S pseudotyped particle cell entry, luciferase reporter; series mostly up to 57.1 µM
Potency means the concentration at half of the fitted maximal effect.

Row | Compound | Potency | activity change, negative = inhibition
1 | CC(=O)OC1C[C@H](O[C@@H]2C(O)C[C@H](O[C@@H]3C(O)C[C@@H](OC4CC[C@]5(C)C(CCC6C5CC(O)[C@@]5(C)C(C7=CC(=O)OC7)CC[C@@]65O)C4)OC3C)OC2C)O[C@H](C)[C@H]1O[C@H]1OC(CO)C(O)C(O)C1O (some centres undefined) | 0.794 µM (active) | 
2 | Nc1nc(NC2CC2)c2ncn([C@H]3C=C[C@@H](CO)C3)c2n1 | inactive | 
3 | CCc1cc2c(cc1CC)CC(NC[C@H](O)c1ccc(O)c3[nH]c(=O)ccc13)C2 | inactive | 
4 | COc1ccc2c(c1)OC(C)(C)C(c1ccccc1)C2c1ccc(OCCN2CCCC2)cc1 (centres undefined) | inactive | 
5 | COc1cc([C@@H]2c3cc4c(cc3C(O[C@@H]3O[C@@H]5CO[C@@H](c6cccs6)OC5[C@H](O)[C@H]3O)C3COC(=O)[C@@H]32)OCO4)cc(OC)c1O (some centres undefined) | 1 µM (active) | 
6 | C[C@H]1O[C@@H](O[C@H]2[C@@H](O)C[C@H](O[C@H]3[C@@H](O)C[C@H](O[C@H]4CC[C@@]5(C)[C@H](CC[C@@H]6[C@@H]5C[C@@H](O)[C@]5(C)[C@@H](C7=CC(=O)OC7)CC[C@]65O)C4)O[C@@H]3C)O[C@@H]2C)C[C@H](O)[C@@H]1O | inactive | 
7 | CC[C@@]1(O)C(=O)OCc2c1cc1n(c2=O)Cc2cc3c([N+](=O)[O-])cccc3nc2-1 | inactive | 
8 | COc1cc2c(cc1O)CCN[C@]21CS[C@@H]2c3c(OC(C)=O)c(C)c4c(c3[C@H](COC1=O)N1[C@@H]2[C@H]2c3c(cc(C)c(OC)c3O)C[C@@H]([C@@H]1O)N2C)OCO4 |  | -93.9% [at 11.4 µM] (inactive)
9 | CN(C)C/C=C/C(=O)Nc1cc2c(Nc3ccc(F)c(Cl)c3)ncnc2cc1OC1CCOC1 (centres undefined) | 10 µM (active) | 
10 | CC(=O)OC1CC(OC2C(O)CC(OC3C(O)CC(OC4CCC5(C)C(CCC6C5CCC5(C)C(C7=CC(=O)OC7)CCC65O)C4)OC3C)OC2C)OC(C)C1O (centres undefined) | inactive | 
11 | CC(C)C[C@H](NC(=O)CNC(=O)c1cc(Cl)ccc1Cl)B1OC(=O)C(CC(=O)O)(CC(=O)O)O1 | inactive | 
12 | CO[C@H]1C[C@@H]2CC[C@@H](C)[C@@](O)(O2)C(=O)C(=O)N2CCCC[C@H]2C(=O)O[C@H]([C@@H](C)C[C@@H]2CC[C@@H](O)[C@H](OC)C2)CC(=O)[C@H](C)/C=C(\C)[C@@H](O)[C@@H](OC)C(=O)[C@H](C)C[C@H](C)/C=C/C=C/C=C/1C | inactive | 
13 | CO[C@H](C(=O)[C@@H](O)[C@@H](C)O)C1Cc2cc3cc(O[C@H]4C[C@@H](O[C@H]5C[C@@H](O)[C@H](O)[C@@H](C)O5)[C@@H](O)[C@@H](C)O4)c(C)c(O)c3c(O)c2C(=O)[C@H]1O[C@H]1C[C@@H](O[C@H]2C[C@@H](O[C@H]3C[C@](C)(O)[C@H](O)[C@@H](C)O3)[C@H](O)[C@@H](C)O2)[C@H](O)[C@@H](C)O1 (some centres undefined) | 3.55 µM (active) | 
14 | C/C(O)=C(\C#N)C(=O)Nc1ccc(C(F)(F)F)cc1 | inactive | 
15 | Cc1cc(-c2ccc(N=Nc3ccc4c(S(=O)(=O)O)cc(S(=O)(=O)O)c(N)c4c3O)c(C)c2)ccc1N=Nc1ccc2c(S(=O)(=O)O)cc(S(=O)(=O)O)c(N)c2c1O | inactive | 
16 | CCCCCCCCC=CCCCCCCCC(=O)NCCOC(=O)CC(C(=O)O)S(=O)(=O)O (centres undefined) | inactive | 
17 | CC1(S(=O)(=O)O)CC(=O)c2ccccc2C1=O (centres undefined) | inactive | 
18 | C(=C\c1ccncc1)/c1ccccc1 | inactive | 

Assay: Primary qHTS for Huh7 cytotoxicity: counterscreen for inhibitors of MERS-S pseudotyped particle cell entry (AID 1479147)
Conditions: cell viability read-out; series mostly up to 57.1 µM

Row | Compound | Potency | outcome
19 | Cc1ccc(C(=O)OCc2ccc([C@@H](CN)C(=O)Nc3ccc4cnccc4c3)cc2)c(C)c1 | inactive | 
20 | CCCCC(O)c1ccccc1 (centres undefined) | inactive | 
21 | CC(=O)O[C@H]1C[C@@H]2CC[C@@H]3[C@H](CC[C@@]4(C)[C@H]3C[C@H](N3CC[N+](C)(C)CC3)[C@@H]4OC(C)=O)[C@@]2(C)C[C@@H]1N1CC[N+](C)(C)CC1 | inactive | 
22 | C=CC(=O)N1CCCC(n2nc(-c3ccc(Oc4ccccc4)cc3)c3c(N)ncnc32)C1 (centres undefined) | inactive | 
23 | CCCCCOc1ccc(-c2ccc(-c3ccc(C(=O)NC4CC(O)C(O)NC(=O)C5C(O)C(C)CN5C(=O)C(C(C)O)NC(=O)C(C(O)C(O)c5ccc(O)cc5)NC(=O)C5CC(O)CN5C(=O)C(C(C)O)NC4=O)cc3)cc2)cc1 (stereo not drawn) ({pTerphenylCO(4''-OnC5H11)}-[ξOrn(4,5-diOH)]T[Hyp][ξhTyr(βξ-OH,γξ-OH)]T[ξPro(3ξ-OH,4ξ-Me)]; lactam 1-C; configuration not given here) | inactive | 
24 | CC[C@]12C=CCN3CC[C@@]4(c5cc([C@@]6(C(=O)OC)CC7C[C@@H](C(C)(F)F)CN(Cc8c6[nH]c6ccccc86)C7)c(OC)cc5N(C)[C@H]4[C@@](O)(C(=O)OC)[C@@H]1OC(C)=O)[C@@H]32 (some centres undefined) | inactive | 
25 | CN1c2c(nc(N)[nH]c2=O)NC[C@@H]1CNc1ccc(C(=O)N[C@@H](CCC(=O)O)C(=O)O)cc1 |  | inactive [at 5.34 µM]
26 | C[C@H]1CC[C@@H]2[C@@H](C)[C@H]3[C@H](C[C@H]4[C@@H]5CC=C6C[C@@H](O[C@@H]7O[C@H](CO)[C@H](O)[C@H](O[C@@H]8O[C@H](CO)[C@@H](O)[C@H](O)[C@H]8O)[C@H]7O[C@@H]7O[C@@H](C)[C@H](O)[C@@H](O)[C@H]7O)CC[C@]6(C)[C@H]5CC[C@]34C)N2C1 | inactive | 
27 | OCCOc1ccc(/C(=C(/CCCl)c2ccccc2)c2ccccc2)cc1 | inactive | 
28 | O=C(NC1CCN(CCCCC2(C(=O)NCC(F)(F)F)c3ccccc3-c3ccccc32)CC1)c1ccccc1-c1ccc(C(F)(F)F)cc1 | 31.6 µM (active) | 
29 | N[C@H](Cc1cnc[nH]1)C(=O)O | inactive | 
30 | C[C@@H](c1nc(-c2ccc(C#N)cc2)cs1)[C@](O)(Cn1cncn1)c1cc(F)ccc1F | inactive | 
31 | S=C1SCN(Cc2ccccc2)CN1Cc1ccccc1 | 35.5 µM (active) | 
32 | O=[N+]([O-])c1ccc(Oc2ccc(N=C=S)cc2)cc1 | inactive | 
33 | CNC(C)C(O)c1ccccc1 (centres undefined) | inactive | 
34 | CC[C@H](C)[C@@H]([C@@H](CC(=O)N1CCC[C@H]1[C@H](OC)[C@@H](C)C(=O)NCCc1ccccc1)OC)N(C)C(=O)[C@@H](NC(=O)[C@H](C(C)C)N(C)C)C(C)C | inactive | 
35 | CNCc1cc(-c2ccccc2F)n(S(=O)(=O)c2cccnc2)c1 | inactive | 
36 | OCCN1CCN(CC/C=C2/c3ccccc3Sc3ccc(Cl)cc32)CC1 | 22.4 µM (active) | 
37 | CCCOc1ccc2nc(NC(=O)OC)sc2c1 | inactive | 
38 | CCN(CC)C(=O)[C@]1(c2ccccc2)C[C@H]1CN | inactive | 
39 | CCCCCCCC/C=C/CCCCCCCC(=O)O | inactive | 
